In PubChem BioAssay:
Activity calls are given as the source filed them.

Experiments:
Albumin (Bos taurus) = Albumin (Bos taurus) (UniProt P02769); assay: bovine serum albumin binders on microarray, profiling panel, artefact control for SMM control protein annotation, biochemical, small-molecule microarray, Alexa647 label, 635/667 nm fluorescence (AID 1118); details: BSA-A647 binding, fluorescence 635 nm, higher = more signal;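 also: score merges 667 nm emission intensity and signal-to-noise per printed compound spot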
[1] = small-molecule microarray binders of probe aXIP, primary screen, biochemical, NeuroSMM set, 635/667 nm fluorescence (AID 1119); details: higher = more signal, called active from +8 up or from −8 down;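 also: probe is the protein aXip251-270 applied at 1 µg/mL to compound-printed slides; binding of probe to printed compounds measured as 667 nm fluorescence plus signal to noise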
[2] = small-molecule binders of probe aNOTCH3, primary screen, biochemical, small-molecule microarray, 635/667 nm fluorescence (AID 1120); details: higher = more signal;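 also: probe is a biotin-tagged antibody raised against NOTCH3 rather than NOTCH3 protein; score merges spot fluorescence near 667 nm with spot signal to noise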
[3] = small-molecule binders of probe aNOTCH2, primary screen, biochemical, small-molecule microarray, 635/667 nm fluorescence (AID 1121); details: higher = more signal;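 also: score merges feature fluorescence read at 667 nm with its signal to noise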
[4] = biological target: Carbonic anhydrase 2 (Homo sapiens) (UniProt P00918); assay: CAII small-molecule binders, profiling panel, biochemical, small-molecule microarray, Alexa647-labelled CAII (AID 1122); details: CAII-A647 binding fluorescence, higher = more signal
[5] = COS7 lysate on small-molecule microarray, probe aHis, 635 nm (AID 1123); details: COS7 cell lysate, fluorescence, higher = more signal;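 also: z-score combines 667nm fluorescence intensity with signal-to-noise per printed compound spot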
[6] = compound binding in COS7 lysate, probe aLAP1, primary screen, cell lysate, small-molecule microarray (AID 1124); details: probe aLAP1, fluorescence, higher = more signal;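 also: lysate comes from COS7 cells expressing LAP1 and is applied at 0.3 µg/mL; score merges spot fluorescence near 667 nm with signal-to-noise over triplicate slides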
Sam68 (KHDRBS1) = assay: Sam68 small-molecule binders, primary screen, biochemical, small-molecule microarray, 635 nm fluorescence (AID 1125); details: small-molecule microarray binding, higher = more signal;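 also: score merges 667 nm channel intensity with signal to noise over triplicate slides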
[7] = system: Chordin-like protein 2 (CHRDL2); assay: CHRDL2 small-molecule binders, primary screen, biochemical, small-molecule microarray, 635 nm fluorescence (AID 1126); details: small-molecule microarray binding, fluorescence 635 nm; higher = more signal;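 also: printed compound slides probed with Chrdl2 protein at 4 µg/mL for 1 h at 4 C; score merges 667 nm emission intensity with signal to noise over three replicate slides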
[8] = biological target: Concanavalin-A (Canavalia ensiformis) (UniProt P02866); assay: ConA small-molecule binders, primary screen, artefact control for SMM control protein annotation, biochemical, small-molecule microarray, Alexa647 label, 635 nm (AID 1127); details: ConA-A647 binding fluorescence, higher = more signal;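 also: z combines 667 nm emission intensity with signal-to-noise across three replicate slides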
[9] = anti-His antibody binders, primary screen, artefact control for SMM control protein annotation, biochemical, small-molecule microarray, 635 nm fluorescence (AID 1128); details: anti-His Alexa647 antibody binding, higher = more signal;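 also: score merges feature fluorescence with signal-to-noise for each printed compound spot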
[10] = system: Human papillomavirus type 1a E7 protein (residues 1-88); assay: HPV1a E7 small-molecule binders, primary screen, biochemical, small-molecule microarray, residues 1-88, 635 nm (AID 1129); details: small-molecule microarray binding, fluorescence 635 nm; higher = more signal
[11] = biological target: Focal adhesion kinase 1 (Homo sapiens) (UniProt Q05397); assay: small-molecule microarray binders of FAK, primary screen, biochemical, 635/667 nm fluorescence, BSA, DTT (AID 1130); details: PTK2 binding, 635 nm fluorescence, higher = more signal;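 also: composite of spot emission at 667 nm and signal to noise over triplicate slides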
[12] = system: Fibrinogen (Alexa647-labelled); assay: fibrinogen binders on compound microarrays, profiling panel, artefact control for SMM control-protein annotation, biochemical, small-molecule microarray, 635/667 nm fluorescence (AID 1131); details: fibrinogen-A647 binding fluorescence, higher = more signal;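 also: z-score merges 667 nm fluorescence with per-spot signal-to-noise over triplicate slides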
[13] = biological target: Follistatin (Homo sapiens) (UniProt P19883); assay: follistatin binders on small-molecule microarrays, primary screen, biochemical, small-molecule microarray, 635/667 nm fluorescence (AID 1132); details: FST binding, 635 nm fluorescence, higher = more signal
[14] = biological target: Fibroblast growth factor 2 (Homo sapiens) (UniProt P09038); assay: FGF2 binders on small-molecule microarrays, primary screen, biochemical, small-molecule microarray, 635/667 nm fluorescence (AID 1133); details: small-molecule microarray binding, FGF2, fluorescence 635/667; higher = more signal
[15] = mitochondrial membrane potential change in A549 cells, profiling panel, cell-based, JC-1 fluorescence, basal, 24 h, 100 nL (AID 1138); details: higher = more signal;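 also: A549 lung adenocarcinoma cells under basal conditions with no added stimulus; test concentration not given here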
Lefty1 = Lefty1 binders on small-molecule microarrays, primary screen, biochemical, small-molecule microarray, 635/667 nm fluorescence (AID 1139); details: small-molecule microarray binding, fluorescence 635/667; higher = more signal
[16] = system: wheat germ agglutinin (Triticum aestivum), Alexa647-labelled; assay: wheat germ agglutinin binders on compound microarrays, profiling panel, artefact control for SMM control-protein annotation, biochemical, small-molecule microarray, 635/667 nm fluorescence (AID 1140); details: WGA-A647 binding, 635 nm fluorescence, higher = more signal;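 also: score merges 667 nm feature emission with signal to noise over triplicate slides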
[17] = biological target: Luciferin 4-monooxygenase (Photinus pyralis) (UniProt P08659); assay: firefly luciferase enzyme inhibitors, primary screen, biochemical, luminescence, purified enzyme, 2006 set (AID 1141); details: SteadyGlo luminescence, 30 min, higher = more signal, called active from +8 up or from −8 down;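 also: cell-free assay with purified firefly luciferase at 100 ng per well in PBS; test concentration not given here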
Luciferin 4-monooxygenase (Photinus pyralis), sequence (P08659 whole entry, looked up): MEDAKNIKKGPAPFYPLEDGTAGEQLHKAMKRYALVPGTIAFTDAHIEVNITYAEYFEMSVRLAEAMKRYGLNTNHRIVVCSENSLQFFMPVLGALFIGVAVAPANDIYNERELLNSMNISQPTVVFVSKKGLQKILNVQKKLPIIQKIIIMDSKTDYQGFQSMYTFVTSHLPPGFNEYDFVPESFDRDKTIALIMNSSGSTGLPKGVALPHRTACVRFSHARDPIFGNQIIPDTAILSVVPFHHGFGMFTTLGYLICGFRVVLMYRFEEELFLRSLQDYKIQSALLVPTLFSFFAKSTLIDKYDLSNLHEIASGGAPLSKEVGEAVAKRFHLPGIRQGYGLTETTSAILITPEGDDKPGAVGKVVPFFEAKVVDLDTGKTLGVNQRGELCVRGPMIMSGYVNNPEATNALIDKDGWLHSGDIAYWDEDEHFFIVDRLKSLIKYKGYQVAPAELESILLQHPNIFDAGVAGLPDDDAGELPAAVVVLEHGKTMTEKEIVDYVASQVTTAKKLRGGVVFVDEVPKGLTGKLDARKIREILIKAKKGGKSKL

Albumin (Bos taurus), sequence (P02769 whole entry, looked up): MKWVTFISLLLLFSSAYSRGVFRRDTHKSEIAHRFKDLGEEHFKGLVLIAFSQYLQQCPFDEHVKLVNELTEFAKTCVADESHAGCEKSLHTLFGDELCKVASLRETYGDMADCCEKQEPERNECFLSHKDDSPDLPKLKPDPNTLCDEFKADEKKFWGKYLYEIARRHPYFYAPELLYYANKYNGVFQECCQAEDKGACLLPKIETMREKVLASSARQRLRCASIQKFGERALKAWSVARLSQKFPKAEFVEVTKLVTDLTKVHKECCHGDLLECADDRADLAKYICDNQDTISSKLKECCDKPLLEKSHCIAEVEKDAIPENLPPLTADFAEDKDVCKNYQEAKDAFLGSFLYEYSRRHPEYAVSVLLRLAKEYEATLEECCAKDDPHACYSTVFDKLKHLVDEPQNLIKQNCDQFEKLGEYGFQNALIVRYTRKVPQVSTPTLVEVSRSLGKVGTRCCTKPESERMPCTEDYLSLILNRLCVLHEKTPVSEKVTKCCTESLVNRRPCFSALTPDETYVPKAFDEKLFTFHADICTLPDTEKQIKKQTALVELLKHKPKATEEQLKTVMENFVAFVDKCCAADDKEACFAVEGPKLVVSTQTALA
Concanavalin-A (Canavalia ensiformis), sequence (P02866 whole entry, looked up): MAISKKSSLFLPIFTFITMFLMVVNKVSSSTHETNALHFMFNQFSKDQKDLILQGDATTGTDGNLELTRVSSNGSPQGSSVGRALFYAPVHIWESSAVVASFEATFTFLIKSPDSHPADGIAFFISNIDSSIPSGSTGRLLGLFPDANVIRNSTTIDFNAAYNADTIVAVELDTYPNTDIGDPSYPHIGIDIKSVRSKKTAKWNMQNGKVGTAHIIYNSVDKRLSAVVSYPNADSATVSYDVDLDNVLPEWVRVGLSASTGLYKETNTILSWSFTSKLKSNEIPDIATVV
Follistatin (Homo sapiens), sequence (P19883 whole entry, looked up): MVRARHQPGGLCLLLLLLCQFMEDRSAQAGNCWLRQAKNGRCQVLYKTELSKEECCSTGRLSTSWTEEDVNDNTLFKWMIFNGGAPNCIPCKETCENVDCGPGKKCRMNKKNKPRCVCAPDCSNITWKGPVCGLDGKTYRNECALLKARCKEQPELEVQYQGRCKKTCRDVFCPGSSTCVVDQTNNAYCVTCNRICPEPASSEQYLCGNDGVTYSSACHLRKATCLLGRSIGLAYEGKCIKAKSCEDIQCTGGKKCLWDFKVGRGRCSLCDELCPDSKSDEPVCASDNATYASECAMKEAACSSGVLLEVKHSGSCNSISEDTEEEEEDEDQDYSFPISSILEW
Fibroblast growth factor 2 (Homo sapiens), sequence (P09038 whole entry, looked up): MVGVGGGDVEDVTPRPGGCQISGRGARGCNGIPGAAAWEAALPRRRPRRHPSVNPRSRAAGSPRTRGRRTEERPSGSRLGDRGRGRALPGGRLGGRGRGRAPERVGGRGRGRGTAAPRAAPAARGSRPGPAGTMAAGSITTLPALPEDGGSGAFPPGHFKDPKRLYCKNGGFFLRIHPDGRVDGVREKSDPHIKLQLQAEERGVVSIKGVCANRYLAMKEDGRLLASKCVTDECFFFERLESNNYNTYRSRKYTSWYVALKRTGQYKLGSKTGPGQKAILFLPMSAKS
Focal adhesion kinase 1 (Homo sapiens), sequence (Q05397 whole entry, looked up): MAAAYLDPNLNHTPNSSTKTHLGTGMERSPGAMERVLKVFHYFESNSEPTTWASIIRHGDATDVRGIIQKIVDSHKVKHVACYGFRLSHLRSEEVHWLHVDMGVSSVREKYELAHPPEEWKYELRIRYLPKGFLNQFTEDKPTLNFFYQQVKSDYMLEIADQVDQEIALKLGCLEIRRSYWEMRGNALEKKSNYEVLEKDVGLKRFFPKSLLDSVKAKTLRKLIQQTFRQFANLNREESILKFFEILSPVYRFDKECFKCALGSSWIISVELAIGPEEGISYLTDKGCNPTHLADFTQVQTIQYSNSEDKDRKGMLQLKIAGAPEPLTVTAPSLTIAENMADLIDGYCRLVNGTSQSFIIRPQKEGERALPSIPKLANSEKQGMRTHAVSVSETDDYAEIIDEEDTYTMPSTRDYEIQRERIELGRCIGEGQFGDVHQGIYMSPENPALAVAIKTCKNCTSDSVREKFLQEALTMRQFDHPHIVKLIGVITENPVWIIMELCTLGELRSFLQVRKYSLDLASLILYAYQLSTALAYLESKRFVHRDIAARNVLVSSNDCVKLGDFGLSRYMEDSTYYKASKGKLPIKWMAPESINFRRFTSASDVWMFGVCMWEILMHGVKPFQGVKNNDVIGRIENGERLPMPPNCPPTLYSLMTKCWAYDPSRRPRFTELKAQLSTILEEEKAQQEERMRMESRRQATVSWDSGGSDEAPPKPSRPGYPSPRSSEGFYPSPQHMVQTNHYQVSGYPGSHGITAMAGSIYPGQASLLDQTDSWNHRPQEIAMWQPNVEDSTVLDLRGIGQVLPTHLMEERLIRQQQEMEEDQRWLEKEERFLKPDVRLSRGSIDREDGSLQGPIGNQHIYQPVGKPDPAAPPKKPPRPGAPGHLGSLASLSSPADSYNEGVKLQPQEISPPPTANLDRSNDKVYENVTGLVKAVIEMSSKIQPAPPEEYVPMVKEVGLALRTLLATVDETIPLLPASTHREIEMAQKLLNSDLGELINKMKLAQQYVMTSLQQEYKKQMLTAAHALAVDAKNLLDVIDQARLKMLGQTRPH

| Compound | composite z-score (Albumin (Bos taurus)) | composite Z-score [1] | composite z-score [2] | composite z-score [3] | composite z-score [4] | composite z-score [5] | composite z-score [6] | composite z-score (Sam68 (KHDRBS1)) | composite z-score [7] | composite z-score [8] | composite z-score [9] | composite z-score [10] | composite z-score [11] | composite z-score [12] | composite z-score [13] | composite z-score [14] | z-score [15] | composite z-score (Lefty1) | composite z-score [16] | z-score [17] |
| --- | --- | --- | --- | --- | --- | --- | --- | --- | --- | --- | --- | --- | --- | --- | --- | --- | --- | --- | --- | --- |
| COC(=O)[C@H](C)NC(=O)CCC1CC(OC(=O)NCc2ccc3c(c2)OCO3)CC2(CCCC(COC(=O)NCc3cccc(C(F)(F)F)c3)O2)O1 (stereo not given in full) | 0.133 | 0.298 (inactive) | -0.0014 | -0.133 | 0.424 | 1.08 | 0.234 | 1.02 | 0.301 | 0.746 | 0.0275 | 0.741 | 0.587 | 0.387 | 0.792 | 0.63 | -0.238 | 1.15 | 0.613 | 0.969 (inactive) |
| COC(=O)[C@H](C)NC(=O)CCC1CC(OC(=O)NCc2cccc3ccccc23)CC2(CCCC(COC(=O)NCC(c3ccccc3)c3ccccc3)O2)O1 (stereo not given in full) | 0.576 | -0.171 (inactive) | 0.0242 | -0.0895 | 0.553 | 1.27 | 0.433 | 1.32 | -0.087 | 0.423 | 1.04 | 1.15 | 0.713 | 0.665 | 0.376 | 0.227 | 1.17 | 0.554 | 0.661 | 1.22 (inactive) |
| CCOC(=O)[C@H](CC(C)C)NC(=O)CCC1CC(OC(=O)NCCc2ccc(F)cc2)CC2(CCCC(COC(=O)NCC(c3ccccc3)c3ccccc3)O2)O1 (stereo not given in full) | 0.436 | 0.428 (inactive) | 0.0372 | -0.108 | 0.349 | -0.0758 | 0.0521 | 1.11 | 0.609 | 1.1 | 0.59 | 0.749 | 0.097 | 0.874 | 0.678 | 0.533 | -0.642 | 0.875 | 0.737 | 0.897 (inactive) |
| CCOC(=O)[C@H](Cc1ccccc1)NC(=O)CCC1CC(OC(=O)NCCc2ccc(F)cc2)CC2(CCCC(COC(=O)NCCOC)O2)O1 (stereo not given in full) | 0.257 | 0.0225 (inactive) | 0.0525 | -0.157 | 0.0121 | 1.07 | 0.148 | 1.32 | 0.657 | 0.404 | 0.384 | 1.17 | 2.79 | 0.916 | 1.01 | 0.557 | 0.671 | 1.26 | 0.526 | -0.24 (inactive) |
| COC(=O)CC=C[C@@H](C)[C@@H](C=NO[C@@H](C)c1cn([C@H](CO)Cc2ccccc2)nn1)NS(=O)(=O)c1ccc(C)cc1 | -0.193 | -0.0278 (inactive) | 0.107 | -0.103 | -0.146 | -0.306 | 0.232 | 0.43 | 0.784 | -0.419 | 1.56 | 0.332 | 0.265 | 0.982 | 0.95 | 0.459 | -0.517 | 0.681 | 0.0187 | -1.28 (inactive) |
| COC(=O)CC=C[C@@H](C)[C@@H](C=NOCC[C@@H]1C=C[C@H](OC(C)=O)[C@@H](COC(C)=O)O1)OC | -0.395 | 0.181 (inactive) | -0.0006 | -0.115 | -0.0197 | 0.849 | -0.0402 | 0.411 | 0.432 | -0.319 | -0.131 | 0.34 | 0.222 | -0.902 | 0.73 | 0.785 | 0.493 | 0.66 | -0.876 | 0.177 (inactive) |
| CCOC(=O)[C@H](CC(C)C)NC(=O)CCC1CC(OC(=O)NCc2ccc3c(c2)OCO3)CC2(CCCC(COC(=O)NCC3CCCCC3)O2)O1 (stereo not given in full) | 0.235 | 0.189 (inactive) | 0.31 | -0.207 | 0.368 | 0.636 | 0.244 | 1.32 | 0.567 | 0.512 | 1.18 | 0.939 | -0.217 | -0.195 | 1.18 | 0.928 | 0.0853 | 1.63 | 0.584 | 0.885 (inactive) |
| C[C@@H]1C=CCC(=O)OC[C@H]2O[C@@H](C=C[C@@H]2O)[C@H](C)C=CCC(=O)OC1 | -0.861 | 4.07 (inactive) | 0.0903 | -0.0903 | -0.5 | -1.26 | -0.307 | -0.419 | 1.6 | -1.65 | 0.341 | -0.813 | 1.7 | -1.06 | 1.56 | 1.98 | 2.16 | 1.71 | -0.513 | -1.82 (inactive) |
| CC(C)CON=C1C[C@@H](O)[C@@H](O)[C@@H]2[C@@H]3C(=O)N(C4CCCCC4)C(=O)[C@@H]3CC[C@H]12 | 0.536 | -0.409 (inactive) | 0.0021 | -0.125 | 0.445 | 0.84 | 0.606 | 1.3 | 0.25 | 1.11 | 0.55 | 0.666 | 0.005 | 0.657 | 0.346 | 0.781 | 0.246 | 0.837 | 0.812 | -0.266 (inactive) |
| CC(C)(C)N1C(=O)[C@H]2[C@H]3[C@H](O)C=CC(=O)[C@@H]3CC[C@H]2C1=O | -0.161 | 0.913 (inactive) | -0.0584 | 0.0098 | -0.0943 | -0.463 | 0.632 | -0.0221 | 0.311 | 0.607 | 0.204 | 0.025 | -0.258 | 0.347 | 0.39 | 0.255 | 0.109 | 0.461 | 0.0896 | -0.753 (inactive) |
| CCOC(=O)[C@H](Cc1ccccc1)NC(=O)CCC1CC(OC(=O)NCCc2ccc(F)cc2)CC2(CCCC(COC(=O)NCCc3ccc(Cl)cc3)O2)O1 (stereo not given in full) | 0.755 | 0.118 (inactive) | 0.0179 | -0.101 | 0.283 | 1.12 | 0.416 | 1.23 | 0.38 | 1.03 | 1.03 | 1.09 | 0.671 | 0.832 | 0.326 | 0.996 | 0.699 | 0.583 | 0.105 | 0.361 (inactive) |
